According to PubChem BioAssay:
Where “and” joins values, the source holds several entries; their conditions need not be identical. Equal entries are not always repeated. Results filed as inconclusive are left out. Calls of active or inactive are those of the source.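 Rule for the calls, unless noted: active = thallium flux through the channel raised or lowered by more than 3 SD from vehicle-only wells, actives on both sides; inactive = the rest.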

How the values were obtained:
[1] = modulation of C. elegans fzo-1 (AID 1259413; call rule not given here;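 note: fzo-1 mutant C. elegans worms in liquid wells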); details: C. elegans fzo-1 modulator screen, mean read-out; stronger effect = higher value
[2] = system: F380Y/beta1; experiment: modulators of BK channel variants, profiling panel, selectivity assay, cell-based, U2OS BacMam, thallium flux, beta subunits (AID 1259406); details: at 30 µM;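 note: initial slope of Thallos dye fluorescence rise after thallium is added; log ratio against the mean of 0.3% DMSO vehicle wells on the same plate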
[3] = system: F380Y/beta4; experiment: as above; details: at 30 µM
[4] = system: R275C/beta4; experiment: as above; details: at 30 µM
[5] = system: R275C/Slo1WT/beta2; experiment: as above; details: at 30 µM
[6] = Cy5 fluorescence interference with SSB-bound oligo, artefact control for HCV NS3 helicase inhibitor project, biochemical, NIH Clinical Collection, E. coli SSB (AID 743268; call rule not given here)
[7] = system: Hepatitis C virus NS3 helicase; experiment: HCV NS3 helicase inhibitors, primary screen, biochemical, fluorescence polarization, NIH Clinical Collection (AID 743270; call rule not given here); details: NS3 helicase binding to Cy5-dT15 DNA, stronger effect = higher value, concentration not given here
[8] = target: Single-stranded DNA-binding protein (Escherichia coli (strain K12)) (UniProt P0AGE0); experiment: E. coli SSB displacement from DNA, counter-screen for HCV NS3 helicase inhibitor project, biochemical, fluorescence polarization, NIH Clinical Collection (AID 743271; in the data active = inhibition above about 28%); details: stronger effect = higher value, concentration not given here
[9] = fluorescence interference in NS3h assay format, artefact control for HCV NS3 helicase inhibitor project, biochemical, NIH Clinical Collection (AID 743272; call rule not given here;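 note: HCV NS3 helicase with a Cy5 labelled single stranded DNA probe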); details: fluorescence interference counterscreen, stronger effect = lower value
[10] = growth inhibition of DIPG glioma cells, dose response, cell-based, SU-DIPG-XVII, MIPE5.0, CellTiter-Glo, qHTS (AID 1347060; cut-off not given, nearly all actives have AC50 up to about 26 µM); details: SU-DIPG-XVII viability, CellTiter-Glo ATP luminescence
[11] = growth inhibition of DIPG glioma cells, dose response, cell-based, SU-DIPG-XIII, MIPE4.0, CellTiter-Glo, qHTS (AID 1347061; cut-off not given, nearly all actives have AC50 up to about 37 µM;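 note: cells exposed to compound for 48 hours before readout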); details: SU-DIPG-XIII viability, CellTiter-Glo ATP luminescence
[12] = viability loss in pontine glioma line – cell-based, SU-DIPG-XXV, MIPE5.0, CellTiter-Glo, qHTS, dose response (AID 1347065; cut-off not given, nearly all actives have AC50 up to about 26 µM;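 note: cells exposed to compound for 48 hours before ATP readout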); details: CellTiter-Glo ATP luminescence
[13] = SU-DIPG-VI glioma cell viability, MIPE4.0 library, CellTiter-Glo luminescence, qHTS (AID 1347066; cut-off not given, nearly all actives have AC50 up to about 30 µM;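 note: cells exposed to compound for 48 hours before readout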); details: CellTiter-Glo ATP luminescence
[14] = JHH-DIPG-1 glioma cell viability, MIPE5.0 library, CellTiter-Glo luminescence, qHTS (AID 1347067; cut-off not given, nearly all actives have AC50 up to about 26 µM;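 note: cells exposed to compound for 48 hours before readout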); details: JHH-DIPG-1 glioma viability, CellTiter-Glo ATP luminescence
[15] = reducers of polyQ inclusions in PC12 cells, cell-based, NGF-treated PC12, GFPQ80 (AID 1614); details: PC12 NGF-treated GFP-polyQ80 inclusion reduction;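 note: lower means fewer inclusions and 0 means no inclusions at all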
[16] = SU-DIPG-XXV glioma cell viability, MIPE5.0 library, qHTS (AID 1347068; cut-off not given, nearly all actives have IC50 up to about 30 µM)
[17] = LFS_MB_P medulloblastoma growth inhibition, cell-based, chromothripsis tumors, cisplatin or BGB combos (AID 1671449; in the data active = inhibition above about 80%;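 note: cells exposed for 96 hours; 0% = vehicle DMSO and 100% = killing by high DMSO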); details: LFS_MB_P medulloblastoma cells
[18] = HDN33 neuroblastoma growth inhibition, cell-based, chromothripsis tumors, cisplatin or BGB combos (AID 1671450; in the data active = inhibition above about 80%;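 note: cells exposed to compound for four days; 0% = vehicle DMSO and 100% = cell killing by high DMSO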); details: HDN33 neuroblastoma cells, stronger effect = higher value
[19] = HTB85 osteosarcoma cell growth inhibition, synergistic combos for chromothripsis tumors, BGB or cisplatin IC20 combos (AID 1671453; in the data active = inhibition above about 80%;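 note: cells exposed for 96 hours before readout; 0% = vehicle DMSO and 100% = high DMSO killing control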); details: HTB85 osteosarcoma cells, drug combinations, stronger effect = higher value

COc1cccc([C@@]2(O)CCCC[C@@H]2CN(C)C)c1
inactive: mean signal [1] 274 | log fold change Tl+ flux [2] -0.0211 | log fold change Tl+ flux [3] -0.0244 | log fold change Tl+ flux [4] -0.00931 | log fold change Tl+ flux [5] 0.0567

COc1cc(N)c(Cl)cc1C(=O)NC1CN2CCC1CC2 (stereo not given)
inactive: fluorescence ratio [6] 0.94 | inhibition [7] -2.77% | inhibition [8] 9.91% | fluorescence ratio [9] 0.87 | mean signal [1] 253

C=C1C[C@@H]2[C@H](CC[C@]3(C)C(=O)CC[C@@H]23)[C@@]2(C)C=CC(=O)C=C12
inactive: fluorescence ratio [6] 1.07 | inhibition [7] 2.77% | inhibition [8] 2.98% | fluorescence ratio [9] 1.05 | outcome [10] | outcome [11] | outcome [12] | outcome [13] | outcome [14] | log fold change Tl+ flux [2] 0.059 | log fold change Tl+ flux [3] 0.013 | log fold change Tl+ flux [4] 0.0226 | log fold change Tl+ flux [5] 0.0155

Nc1ccncc1
2: inclusion score [15]

CNCC(O)c1ccc(O)cc1 (stereo not given)
inactive: fluorescence ratio [6] 0.99 | inhibition [7] -1.09% | inhibition [8] -0.39% | fluorescence ratio [9] 0.96 | mean signal [1] 258 | outcome [10] | outcome [11] | outcome [12] | outcome [13] | outcome [14] | outcome [16] | log fold change Tl+ flux [2] -4.2e-05 | log fold change Tl+ flux [3] -0.01 | log fold change Tl+ flux [4] -0.013 | log fold change Tl+ flux [5] 0.0309

O=P1(NCCCl)OCCCN1CCCl (stereo not given)
inactive: outcome [10] | outcome [11] | outcome [12] | outcome [13] | outcome [14] | outcome [16] | inhibition ([17]; at 0.5 µM, stronger effect = higher value) -12.1% and -23.4% | inhibition ([18]; at 0.5 µM) 2.74% and -43.1% | inhibition ([19]; at 0.5 µM) -11.8% and -20.1%
-15% and -23.6%: inhibition ([17]; measured here: combination with BGB IC40, at 0.005 µM)
-4.58% and -35.3%: inhibition ([18]; measured here: with cisplatin IC20 combination, at 0.5 µM)
-14.3% and -32.8%: inhibition ([18]; cisplatin combo, at 5 µM)
-22.5% and -36.7%: inhibition ([17]; measured here: combination with BGB IC40, at 0.05 µM)
-44% and -49.9%: inhibition ([17]; measured here: combination with cisplatin, at 5 µM, stronger effect = higher value)
-10.4% and -9.47%: inhibition ([19]; single agent, at 5 µM)
-26.1% and -41.8%: inhibition ([19]; measured here: with BGB IC20, at 0.5 µM)
1.05% and -46.6%: inhibition ([19]; measured here: with cisplatin IC20, at 5 µM)
36.5% and -51.2%: inhibition ([18]; measured here: with BGB IC20 combination, at 0.5 µM)
9.75% and -12.8%: inhibition ([19]; measured here: with cisplatin IC20, at 0.5 µM)
-24.7% and -29.3%: inhibition ([18]; single agent, at 5 µM)
-18.3% and -55.5%: inhibition ([18]; BGB combo, at 5 µM)
-22%: inhibition ([17]; measured here: combination with BGB IC20, at 0.005 µM)
-16.8% and -29.8%: inhibition ([19]; measured here: with BGB IC20, at 5 µM)
-34.3% and -30.8%: inhibition ([17]; measured here: combination with cisplatin, at 0.5 µM, stronger effect = higher value)

NC1=NC(=O)C(c2ccccc2)O1 (stereo not given)
inactive: fluorescence ratio [6] 1.02 | inhibition [7] 2.77% | inhibition [8] 1.44% | fluorescence ratio [9] 0.93 | mean signal [1] 245 | log fold change Tl+ flux [2] -0.0441 | log fold change Tl+ flux [3] 0.00709 | log fold change Tl+ flux [4] -0.0245
active: log fold change Tl+ flux [5] 0.0857

c1ccc2c(c1)Nc1ccccc1S2
inactive: fluorescence ratio [6] 0.96 | inhibition [7] 1.53% | inhibition [8] 5.12% | fluorescence ratio [9] 0.95 | mean signal [1] 265 | log fold change Tl+ flux [2] 0.0323 | log fold change Tl+ flux [3] -0.0296 | log fold change Tl+ flux [4] -0.0162 | log fold change Tl+ flux [5] 0.00584

CN1C(=O)CN=C(c2ccccc2)c2cc([N+](=O)[O-])ccc21
inactive: fluorescence ratio [6] 1.07 | inhibition [7] 5.94% | inhibition [8] 1.44% | fluorescence ratio [9] 1.04 | mean signal [1] 228 | log fold change Tl+ flux [2] -0.0526 | log fold change Tl+ flux [3] 0.0228 | log fold change Tl+ flux [4] 0.0115 | log fold change Tl+ flux [5] 0.0318
